Counter-ions that a name gives are not always drawn.
Tested on: Clostridium sporogenes DSM 1664
Test: growth (OD595) fold change vs plate DMSO controls (fold change (ratio)); higher = more growth
Conditions: incubation time: 27 h, anaerobic, 37 °C
Method in brief: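 Anaerobic 27 h, 37 °C mGAM 96-well cultures were shaken, then read for absorbance at 595 nm. Values were blank-subtracted and corrected for compound background using 20 µM compound solutions in water. A calibration factor of 5 converted them to OD. Growth is the fold change versus the median of plate DMSO controls. Fold changes above 1.5 were set to NA, and values are the mean of 2 biological replicates.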

| Compound | growth |
| --- | --- |
| CC(=O)[C@H]1CC[C@H]2[C@@H]3CC=C4C[C@@H](O)CC[C@]4(C)[C@H]3CC[C@]12C [Pregnenolone] (20 µM) | 1.1 |
| CC(C(=O)O)c1ccc(N2Cc3ccccc3C2=O)cc1 (stereo not given) [Indoprofen] (20 µM) | 1.13 |
| Cc1cc(O)c(C(=O)N[C@@H](C(=O)N[C@@H]2C(=O)N3C(C(=O)O)=C(CSc4nnnn4C)CS[C@H]23)c2ccc(O)cc2)cn1 [Cefpiramide] (20 µM) | 0 |
| CC(C)=CCC1C(=O)N(c2ccccc2)N(c2ccccc2)C1=O [Feprazone] (20 µM) | 1.07 |
| COC(=O)C1=C(C)NC(C)=C(C(=O)OCCN(C)Cc2ccccc2)C1c1cccc([N+](=O)[O-])c1 (stereo not given) [Nicardipine hydrochloride] (20 µM) | 1.11 |
| COCCOC(=O)C1=C(C)NC(C)=C(C(=O)OC(C)C)C1c1cccc([N+](=O)[O-])c1 (stereo not given) [Nimodipine] (20 µM) | 0.946 |
| NS(=O)(=O)c1cc2c(cc1Cl)N=CNS2(=O)=O [Chlorothiazide] (20 µM) | 1.05 |
| CC(Oc1ccccc1)C(=O)N[C@@H]1C(=O)N2[C@@H]1SC(C)(C)[C@@H]2C(=O)O (stereo not given in full) [Phenethicillin potassium salt] (20 µM) | 0 |
| Cc1ccc(N(CC2=NCCN2)c2cccc(O)c2)cc1 [Phentolamine hydrochloride] (20 µM) | 1.07 |
| CC1(C)O[C@@H]2C[C@H]3[C@@H]4C[C@H](F)C5=CC(=O)CC[C@]5(C)[C@H]4[C@@H](O)C[C@]3(C)[C@]2(C(=O)CO)O1 [Flurandrenolide] (20 µM) | 0.993 |
| NS(=O)(=O)c1cc2c(cc1C(F)(F)F)NCNS2(=O)=O [Hydroflumethiazide] (20 µM) | 0.947 |
| Nc1nc(/C(=C/CC(=O)O)C(=O)N[C@@H]2C(=O)N3C(C(=O)O)=CCS[C@H]23)cs1 [Ceftibuten] (20 µM) | 0.5 |
| O=C(O)Cc1ccc(-c2ccccc2)cc1 [Felbinac] (20 µM) | 1 |
| Nc1nnc(-c2cccc(Cl)c2Cl)c(N)n1 [Lamotrigine] (20 µM) | 0.937 |
| Nc1nc(=O)c2nc(CNc3ccc(C(=O)N[C@@H](CCC(=O)O)C(=O)O)cc3)cnc2[nH]1 [Folic acid] (20 µM) | 0.939 |
| Nc1ccc(S(=O)(=O)NC(=O)c2ccccc2)cc1 [Sulfabenzamide] (20 µM) | 1.18 |
| CCC(=O)O[C@]1(C(=O)SCF)[C@H](C)C[C@H]2[C@@H]3C[C@H](F)C4=CC(=O)C=C[C@]4(C)[C@@]3(F)[C@@H](O)C[C@@]21C [Fluticasone propionate] (20 µM) | 0.911 |
| CCOC(=O)[C@H](CCc1ccccc1)N[C@@H](C)C(=O)N1[C@H](C(=O)O)C[C@@H]2CCC[C@@H]21 [Ramipril] (20 µM) | 1.06 |
| CO/N=C(\C(=O)N[C@@H]1C(=O)N2C(C(=O)OCOC(=O)C(C)(C)C)=C(/C=C\c3scnc3C)CS[C@H]12)c1csc(N)n1 [Cefditoren Pivoxil] (20 µM) | 0.809 |
| NC[C@H]1O[C@H](O[C@H]2[C@H](O[C@@H]3O[C@H](CO)[C@@H](O)[C@H]3O)[C@@H](O)[C@H](N)C[C@@H]2N)[C@H](N)[C@@H](O)[C@@H]1O [Ribostamycin sulfate salt] (20 µM) | 1.07 |

| Compound | growth |
| --- | --- |
| Brc1c(NC2=NCCN2)ccc2nccnc12 [Brimonidine L-tartrate] (20 µM) | 0.988 |
| O=c1[nH]cnc2c1ncn2[C@H]1CC[C@@H](CO)O1 [Didanosine] (20 µM) | 1.07 |
| NS(=O)(=O)Cc1noc2ccccc12 [Zonisamide] (20 µM) | 0.883 |
| CN(C)CCC(c1ccc(Cl)cc1)c1ccccn1 (stereo not given) [Chlorpheniramine maleate] (20 µM) | 0.73 |
| OCC(O)CN1CCN(c2ccccc2)CC1 (stereo not given) [Dropropizine] (20 µM) | 0.934 |
| CC(=O)[C@H]1CC[C@H]2[C@@H]3CCC4=CC(=O)CC[C@]4(C)[C@H]3CC[C@]12C [Progesterone] (20 µM) | 1.08 |
| CC(C)(C)NC(=O)[C@@H]1CN(Cc2cccnc2)CCN1C[C@@H](O)C[C@@H](Cc1ccccc1)C(=O)N[C@H]1c2ccccc2C[C@H]1O [Indinavir sulfate] (20 µM) | 1.29 |
| c1ccc2c(c1)CCCC2C1=NCCN1 (stereo not given) [Tetrahydrozoline hydrochloride] (20 µM) | 0.99 |
| O=[N+]([O-])c1ccc(O)c2ncccc12 [Nitroxoline] (20 µM) | 1.24 |
| COCC(=O)O[C@]1(CCN(C)CCCc2nc3ccccc3[nH]2)CCc2cc(F)ccc2[C@@H]1C(C)C [Mibefradil hydrochloride] (20 µM) | 1.05 |
| Nc1nc(Cl)nc2c1ncn2[C@H]1C[C@H](O)[C@@H](CO)O1 [Cladribine] (20 µM) | 0.964 |
| CN(CCOc1ccc(CC2SC(=O)NC2=O)cc1)c1ccccn1 (stereo not given) [Rosiglitazone hydrochloride] (20 µM) | 1.05 |
| C[C@@H](O)[C@H]1C(=O)N2C(C(=O)O)=C(S[C@@H]3CN[C@H](C(=O)N(C)C)C3)[C@H](C)[C@H]12 [Meropenem] (20 µM) | 0 |
| CNCCC=C1c2ccccc2C=Cc2ccccc21 [Norcyclobenzaprine] (20 µM) | 1.1 |
| CCCCS(=O)(=O)N[C@@H](Cc1ccc(OCCCCC2CCNCC2)cc1)C(=O)O [Tirofiban hydrochloride] (20 µM) | 0.927 |
| OC[C@H]1O[C@@H](n2cnc3cncnc32)[C@H](O)[C@@H]1O [Nebularine] (20 µM) | 0.985 |
| CC1(C)S[C@@H]2[C@H](NC(=O)[C@H](N)c3ccccc3)C(=O)N2[C@H]1C(=O)O [Ampicillin trihydrate] (20 µM) | 0 |
| Oc1ncnc2[nH]ncc12 [Allopurinol] (20 µM) | 1.03 |
| CC(C)(C)c1ccc(C(=O)CCCN2CCC(OC(c3ccccc3)c3ccccc3)CC2)cc1 [Ebastine] (20 µM) | 1.13 |
| CCOC(N)=O [Urethane] (20 µM) | 0.952 |
